Data reported in the supplement of paper PMC10849652.
The full data set covers some 8,800 targets. This sample favours those with a hit. About 0.5% of all pairs of compound and target were hits. Values without a mark were called inactive.

Tests used:
Assay in all cases: log2 fold change, soluble protein after heating vs DMSO (PISA); higher = thermal stabilisation; K562 lysate, 10 uM; active = over 0.2 and 3.5 SD of the protein, either way, in both replicates (recomputed)
vemurafenib = compound: CCCS(=O)(=O)Nc1ccc(F)c(C(=O)c2c[nH]c3ncc(-c4ccc(Cl)cc4)cc23)c1F [vemurafenib]
Procedure, shortened: (§1)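 K562 pellets were dounce-homogenised in PBS pH 7.4 containing 1 mM MgCl2, and the crude extract, at 1 mg/mL protein, was exposed to 10 μM compound for 30 min. Aliquots were heated for 3 min across 48°C-58°C, pooled, brought to 0.5% NP-40 at 4°C and spun at 21,000xg for 90 min, with the supernatant taken as soluble protein. TMTpro 16plex LC-MS/MS with equalised channel sums quantified that protein. Values are log-two fold changes in thermal stability relative to solvent controls, taken from duplicates.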

[1] = compound: CCCS(=O)(=O)Nc1ccc(F)c(C(=O)c2c[nH]c3ncc(Cl)cc23)c1F
Procedure, shortened: as §1

barasertib = compound: CCN(CCCOc1ccc2c(Nc3cc(CC(=O)Nc4cccc(F)c4)[nH]n3)ncnc2c1)CCOP(=O)(O)O [barasertib]
Procedure, shortened: as §1

[2] = compound: CC[C@@H]1C(=O)N(C)c2cnc(Nc3ccc(C(=O)NC4CCN(C)CC4)cc3OC)nc2N1C1CCCC1
Procedure, shortened: as §1

volasertib = compound: CC[C@@H]1C(=O)N(C)c2cnc(Nc3ccc(C(=O)N[C@H]4CC[C@H](N5CCN(CC6CC6)CC5)CC4)cc3OC)nc2N1C(C)C [volasertib]
Procedure, shortened: as §1

[3] = compound: CCn1c(C(=O)N(C2CC2)C2CC2)cc2c3c(ncn3C)c(Nc3cc(C)n(C)n3)nc21
Procedure, shortened: as §1

[4] = compound: CCn1cc(-c2ccnc3[nH]c(-c4cccc(CN(C)C)c4)cc23)c(-c2ccc(NC(=O)N(C)C)cc2)n1
Procedure, shortened: as §1

[5] = compound: CN1CCC(CNc2ccc3ncc(-c4cccc(OC(F)(F)F)c4)n3n2)CC1
Procedure, shortened: as §1

saracatinib = compound: CN1CCN(CCOc2cc(OC3CCOCC3)c3c(Nc4c(Cl)ccc5c4OCO5)ncnc3c2)CC1 [saracatinib]
Procedure, shortened: as §1

sotrastaurin = compound: CN1CCN(c2nc(C3=C(c4c[nH]c5ccccc45)C(=O)NC3=O)c3ccccc3n2)CC1 [sotrastaurin]
Procedure, shortened: as §1

alvocidib = compound: CN1CC[C@H](c2c(O)cc(O)c3c(=O)cc(-c4ccccc4Cl)oc23)[C@H](O)C1 [alvocidib]
Procedure, shortened: as §1

Tubastatin A = compound: CN1CCc2c(c3ccccc3n2Cc2ccc(C(=O)NO)cc2)C1 [Tubastatin A]
Procedure, shortened: as §1

[6] = compound: CNC(=O)C1=CC=CC=C1NC2=NC(=NC=C2Cl)NC3=C(C=C(C=C3)N4CCOCC4)OC
Procedure, shortened: as §1

defactinib = compound: CNC(=O)c1ccc(Nc2ncc(C(F)(F)F)c(NCc3nccnc3N(C)S(C)(=O)=O)n2)cc1 [defactinib]
Procedure, shortened: as §1

[7] = compound: CNc1nc(-c2ccc3c(N)n[nH]c3c2)cc(N2C[C@@H](C(=O)NC3CCCCC3)CC[C@H]2C)n1
Procedure, shortened: as §1

encorafenib = compound: COC(=O)N[C@@H](C)CNc1nccc(-c2cn(C(C)C)nc2-c2cc(Cl)cc(NS(C)(=O)=O)c2F)n1 [encorafenib]
Procedure, shortened: as §1

[8] = compound: COC(=O)[C@H](CCSC)NC(=O)C1=C(C=C(C=C1)NC[C@H](CS)N)C2=CC=CC=C2
Procedure, shortened: as §1

alisertib = compound: COc1cc(Nc2ncc3c(n2)-c2ccc(Cl)cc2C(c2c(F)cccc2OC)=NC3)ccc1C(=O)O [alisertib]
Procedure, shortened: as §1

[9] = compound: COc1cc2nc(-c3cc(F)ccc3O)nc(N[C@@H]3CNC[C@H]3C(C)(C)O)c2cc1OC
Procedure, shortened: as §1

gefitinib = compound: COc1cc2ncnc(Nc3ccc(F)c(Cl)c3)c2cc1OCCCN1CCOCC1 [gefitinib]
Procedure, shortened: as §1

Sequence of UniProt Q9H6D7 (Q9H6D7 whole entry, looked up): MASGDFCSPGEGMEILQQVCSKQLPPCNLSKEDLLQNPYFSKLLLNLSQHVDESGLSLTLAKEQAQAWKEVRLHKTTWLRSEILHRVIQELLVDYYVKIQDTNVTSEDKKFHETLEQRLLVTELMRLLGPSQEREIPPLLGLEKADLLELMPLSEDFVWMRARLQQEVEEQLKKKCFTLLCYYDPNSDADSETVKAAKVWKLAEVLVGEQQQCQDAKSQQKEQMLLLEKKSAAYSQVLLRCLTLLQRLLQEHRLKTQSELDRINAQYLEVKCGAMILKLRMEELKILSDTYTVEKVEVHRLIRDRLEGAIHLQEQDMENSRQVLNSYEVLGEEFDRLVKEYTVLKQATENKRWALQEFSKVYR
Sequence of UniProt Q8NEC7 (Q8NEC7 whole entry, looked up): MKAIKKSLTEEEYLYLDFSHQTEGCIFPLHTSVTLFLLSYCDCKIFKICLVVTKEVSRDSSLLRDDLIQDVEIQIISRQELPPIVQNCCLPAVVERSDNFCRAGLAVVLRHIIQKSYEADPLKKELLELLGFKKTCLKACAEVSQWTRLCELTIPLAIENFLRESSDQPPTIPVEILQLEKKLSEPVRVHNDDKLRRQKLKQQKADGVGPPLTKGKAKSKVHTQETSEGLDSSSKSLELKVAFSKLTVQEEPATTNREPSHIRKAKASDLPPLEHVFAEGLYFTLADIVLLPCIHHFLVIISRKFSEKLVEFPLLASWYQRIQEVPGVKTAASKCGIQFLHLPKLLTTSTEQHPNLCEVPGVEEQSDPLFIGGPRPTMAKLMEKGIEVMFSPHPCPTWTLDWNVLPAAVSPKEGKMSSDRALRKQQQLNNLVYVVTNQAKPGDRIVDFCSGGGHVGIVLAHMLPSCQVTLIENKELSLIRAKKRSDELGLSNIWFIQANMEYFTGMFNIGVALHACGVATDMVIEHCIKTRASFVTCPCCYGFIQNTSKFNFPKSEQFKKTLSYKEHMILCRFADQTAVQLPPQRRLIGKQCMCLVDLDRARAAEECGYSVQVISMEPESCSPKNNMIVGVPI
Sequence of UniProt Q16836 (Q16836 whole entry, looked up): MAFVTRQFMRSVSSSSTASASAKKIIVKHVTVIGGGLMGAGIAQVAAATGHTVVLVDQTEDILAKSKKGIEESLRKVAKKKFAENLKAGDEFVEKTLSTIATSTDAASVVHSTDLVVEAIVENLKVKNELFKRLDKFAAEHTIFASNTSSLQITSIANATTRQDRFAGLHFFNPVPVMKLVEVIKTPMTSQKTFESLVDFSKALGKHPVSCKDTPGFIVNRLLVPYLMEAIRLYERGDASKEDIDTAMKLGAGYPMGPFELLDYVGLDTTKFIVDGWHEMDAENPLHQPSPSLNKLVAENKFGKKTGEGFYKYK
Sequence of UniProt Q53GQ0 (Q53GQ0 whole entry, looked up): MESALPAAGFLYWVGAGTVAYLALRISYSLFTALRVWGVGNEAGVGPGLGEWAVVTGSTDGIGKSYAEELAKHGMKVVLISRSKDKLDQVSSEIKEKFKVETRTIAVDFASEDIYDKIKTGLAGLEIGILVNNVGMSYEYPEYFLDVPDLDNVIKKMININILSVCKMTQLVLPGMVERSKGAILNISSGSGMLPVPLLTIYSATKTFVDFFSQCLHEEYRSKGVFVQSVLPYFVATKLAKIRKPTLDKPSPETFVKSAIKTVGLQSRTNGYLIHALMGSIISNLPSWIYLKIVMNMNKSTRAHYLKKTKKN
Sequence of UniProt Q7Z4V5 (Q7Z4V5 whole entry, looked up): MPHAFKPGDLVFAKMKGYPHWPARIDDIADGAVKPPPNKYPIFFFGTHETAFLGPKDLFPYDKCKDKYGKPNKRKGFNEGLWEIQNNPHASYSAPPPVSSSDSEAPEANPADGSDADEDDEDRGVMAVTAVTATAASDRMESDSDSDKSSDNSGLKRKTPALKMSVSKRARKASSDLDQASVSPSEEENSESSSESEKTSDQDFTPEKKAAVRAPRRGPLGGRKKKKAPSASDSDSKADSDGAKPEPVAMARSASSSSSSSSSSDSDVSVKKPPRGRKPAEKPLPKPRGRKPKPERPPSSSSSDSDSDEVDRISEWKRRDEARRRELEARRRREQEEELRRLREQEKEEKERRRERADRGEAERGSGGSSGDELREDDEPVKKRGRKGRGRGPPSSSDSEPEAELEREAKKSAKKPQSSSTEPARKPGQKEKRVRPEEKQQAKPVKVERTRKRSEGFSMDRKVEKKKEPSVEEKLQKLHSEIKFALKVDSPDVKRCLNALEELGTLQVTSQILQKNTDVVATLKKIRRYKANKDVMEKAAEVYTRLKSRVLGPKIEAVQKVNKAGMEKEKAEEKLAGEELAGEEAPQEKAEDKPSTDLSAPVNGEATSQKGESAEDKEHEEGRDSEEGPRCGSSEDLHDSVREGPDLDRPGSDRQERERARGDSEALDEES
Sequence of UniProt P15260 (P15260 whole entry, looked up): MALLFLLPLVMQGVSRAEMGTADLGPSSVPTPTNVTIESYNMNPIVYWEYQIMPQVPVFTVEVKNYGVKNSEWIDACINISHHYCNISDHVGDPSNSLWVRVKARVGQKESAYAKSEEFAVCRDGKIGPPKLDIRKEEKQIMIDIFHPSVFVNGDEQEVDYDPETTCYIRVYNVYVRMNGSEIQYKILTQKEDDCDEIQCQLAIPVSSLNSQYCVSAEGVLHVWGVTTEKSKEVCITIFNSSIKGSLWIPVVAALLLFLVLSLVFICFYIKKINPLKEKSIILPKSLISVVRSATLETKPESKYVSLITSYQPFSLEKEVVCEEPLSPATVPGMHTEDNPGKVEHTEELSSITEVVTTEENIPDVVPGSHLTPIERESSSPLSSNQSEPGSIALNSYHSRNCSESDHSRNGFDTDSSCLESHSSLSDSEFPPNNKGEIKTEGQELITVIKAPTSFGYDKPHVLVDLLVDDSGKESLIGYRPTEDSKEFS
Sequence of UniProt P55795 (P55795 whole entry, looked up): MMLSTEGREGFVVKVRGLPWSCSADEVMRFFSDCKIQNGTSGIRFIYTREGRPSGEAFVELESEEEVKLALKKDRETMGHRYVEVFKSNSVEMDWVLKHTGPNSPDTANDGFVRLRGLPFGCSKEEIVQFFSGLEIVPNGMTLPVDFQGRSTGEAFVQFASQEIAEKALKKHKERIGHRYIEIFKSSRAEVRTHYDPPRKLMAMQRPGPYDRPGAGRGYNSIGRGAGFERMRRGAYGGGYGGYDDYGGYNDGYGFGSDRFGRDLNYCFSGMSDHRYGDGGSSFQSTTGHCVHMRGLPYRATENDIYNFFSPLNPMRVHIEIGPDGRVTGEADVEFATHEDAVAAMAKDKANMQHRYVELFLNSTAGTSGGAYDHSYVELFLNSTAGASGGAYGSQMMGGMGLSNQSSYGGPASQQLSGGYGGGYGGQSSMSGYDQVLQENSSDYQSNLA
Sequence of UniProt Q75QN2 (Q75QN2 whole entry, looked up): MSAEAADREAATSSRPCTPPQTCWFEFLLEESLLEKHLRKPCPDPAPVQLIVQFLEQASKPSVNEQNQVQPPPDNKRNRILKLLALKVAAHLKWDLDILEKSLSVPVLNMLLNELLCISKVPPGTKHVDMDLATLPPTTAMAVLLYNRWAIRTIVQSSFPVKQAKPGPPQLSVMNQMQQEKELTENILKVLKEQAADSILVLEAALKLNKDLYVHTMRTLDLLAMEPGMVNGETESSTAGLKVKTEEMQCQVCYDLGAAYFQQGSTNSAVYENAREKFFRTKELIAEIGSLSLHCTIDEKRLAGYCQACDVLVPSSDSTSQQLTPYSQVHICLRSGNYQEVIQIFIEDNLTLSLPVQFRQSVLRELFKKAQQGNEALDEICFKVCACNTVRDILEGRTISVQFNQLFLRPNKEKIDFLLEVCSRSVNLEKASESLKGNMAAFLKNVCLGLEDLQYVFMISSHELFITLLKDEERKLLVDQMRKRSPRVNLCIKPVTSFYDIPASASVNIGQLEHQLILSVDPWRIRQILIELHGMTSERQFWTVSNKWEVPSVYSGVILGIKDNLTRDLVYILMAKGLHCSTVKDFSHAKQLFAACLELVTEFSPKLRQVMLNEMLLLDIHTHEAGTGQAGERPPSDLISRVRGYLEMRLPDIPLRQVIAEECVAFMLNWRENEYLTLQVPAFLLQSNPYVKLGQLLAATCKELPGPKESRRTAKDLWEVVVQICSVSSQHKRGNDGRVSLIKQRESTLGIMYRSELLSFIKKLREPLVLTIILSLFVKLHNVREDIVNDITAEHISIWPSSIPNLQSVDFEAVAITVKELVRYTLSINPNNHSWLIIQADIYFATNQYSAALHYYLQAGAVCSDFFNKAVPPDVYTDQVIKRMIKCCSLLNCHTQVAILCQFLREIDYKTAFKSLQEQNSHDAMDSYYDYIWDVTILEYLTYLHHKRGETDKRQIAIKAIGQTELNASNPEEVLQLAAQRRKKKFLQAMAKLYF
Sequence of UniProt Q9NVX0 (Q9NVX0 whole entry, looked up): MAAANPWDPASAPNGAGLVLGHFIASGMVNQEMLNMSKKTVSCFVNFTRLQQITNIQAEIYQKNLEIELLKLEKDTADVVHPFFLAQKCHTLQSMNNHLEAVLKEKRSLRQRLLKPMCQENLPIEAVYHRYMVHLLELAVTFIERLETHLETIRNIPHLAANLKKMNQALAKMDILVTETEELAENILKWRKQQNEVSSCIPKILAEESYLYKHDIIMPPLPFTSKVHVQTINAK
Sequence of UniProt P13598 (P13598 whole entry, looked up): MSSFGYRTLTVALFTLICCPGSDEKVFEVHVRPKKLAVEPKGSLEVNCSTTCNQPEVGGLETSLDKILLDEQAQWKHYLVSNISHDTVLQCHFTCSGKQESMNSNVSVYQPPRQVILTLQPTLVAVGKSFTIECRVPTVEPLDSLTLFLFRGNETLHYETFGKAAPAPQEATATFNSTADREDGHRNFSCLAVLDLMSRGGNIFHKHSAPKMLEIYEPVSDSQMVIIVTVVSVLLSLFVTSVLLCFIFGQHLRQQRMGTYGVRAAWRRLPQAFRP
Sequence of UniProt Q6DN03 (Q6DN03 whole entry, looked up): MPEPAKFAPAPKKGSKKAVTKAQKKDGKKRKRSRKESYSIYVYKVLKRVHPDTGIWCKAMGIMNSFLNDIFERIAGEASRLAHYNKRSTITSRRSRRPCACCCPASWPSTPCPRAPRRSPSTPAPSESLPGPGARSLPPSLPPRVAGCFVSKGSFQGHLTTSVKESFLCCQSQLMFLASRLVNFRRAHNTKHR

| Target | log2 fold change (vemurafenib) | log2 fold change [1] | log2 fold change (barasertib) | log2 fold change [2] | log2 fold change (volasertib) | log2 fold change [3] | log2 fold change [4] | log2 fold change [5] | log2 fold change (saracatinib) | log2 fold change (sotrastaurin) | log2 fold change (alvocidib) | log2 fold change (Tubastatin A) | log2 fold change [6] | log2 fold change (defactinib) | log2 fold change [7] | log2 fold change (encorafenib) | log2 fold change [8] | log2 fold change (alisertib) | log2 fold change [9] | log2 fold change (gefitinib) |
| --- | --- | --- | --- | --- | --- | --- | --- | --- | --- | --- | --- | --- | --- | --- | --- | --- | --- | --- | --- | --- |
| INTS10 (UniProt Q9NVR2) | -0.008 | -0.183 | 0.061 | -0.129 | -0.088 | -0.021 | 0.14 | -0.054 | 0.052 | 0.023 | -0.009 | -0.143 | -0.033 | 0.016 | -0.045 | -0.017 | 0.043 | -0.093 | -0.097 | 0.049 |
| HEATR3 (UniProt Q7Z4Q2) | 0.025 | 0.026 | 0.026 | -0.048 | -0.028 | 0.032 | -0.064 | -0.089 | -0.019 | 0.026 | 0.007 | -0.129 | 0.02 | 0.012 | 0 | 0.014 | 0.116 | 0.018 | -0.046 | 0.003 |
| GUSB (UniProt P08236) | 0.013 | 0.028 | -0.024 | -0.049 | 0.053 | 0.027 | -0.561 (active) | 0.355 (active) | -0.008 | 0.038 | -0.278 | 0.022 | 0.017 | 0.015 | -0.027 | 0.089 | -0.019 | 0.089 | 0.071 | -0.049 |
| INTS8 (UniProt Q75QN2) | 0.016 | 0.02 | -0.131 | -0.024 | -0.061 | 0.041 | -0.075 | 0.037 | 0.09 | 0.084 | -0.011 | -0.013 | 0.083 | 0.084 | 0.011 | 0.098 | -0.111 | -0.008 | -0.033 | -0.04 |
| GSTCD (UniProt Q8NEC7) | 0.028 | 0.057 | -0.039 | -0.018 | -0.05 | 0.011 | -0.055 | -0.015 | 0.034 | 0.037 | 0.03 | -0.13 | 0.055 | -0.002 | -0.013 | 0.052 | 0.138 | -0.068 | 0.002 | 0 |
| ICAM2 (UniProt P13598) | -0.036 | 0.016 | 0.018 | 0.03 | 0.015 | -0.017 | 0.426 (active) | -0.031 | 0.004 | -0.035 | 0.078 | 0.017 | 0.032 | 0.039 | -0.019 | -0.026 | -0.065 | -0.016 | 0.009 | -0.02 |
| HSD17B12 (UniProt Q53GQ0) | 0.073 | 0.005 | 0.047 | 0.003 | -0.096 | -0.024 | -0.304 (active) | -0.107 | 0.105 | 0.071 | 0.012 | -0.089 | -0.11 | -0.021 | -0.046 | -0.016 | 0.035 | 0.022 | 0.009 | -0.131 |
| HNRNPH2 (UniProt P55795) | -0.004 | 0.025 | -0.003 | 0.05 | -0.056 | 0.008 | -0.01 | -0.056 | -0.025 | -0.074 | -0.003 | -0.209 | 0.02 | 0.019 | -0.043 | 0.037 | -0.032 | -0.004 | -0.007 | -0.047 |
| HIST2H2BC (UniProt Q6DN03) | -0.261 | 0.026 | -0.029 | -0.05 | 0.013 | 0.033 | 0.291 (active) | -0.024 | 0 | -0.01 | 0.024 | 0.004 | 0.019 | -0.148 | -0.003 | 0.092 | 0.143 | 0.005 | 0.008 | -0.12 |
| HAUS3 (UniProt Q68CZ6) | 0.012 | 0.024 | 0.006 | -0.029 | -0.048 | 0.002 | -0.035 | -0.065 | -0.016 | 0.01 | -0.022 | -0.159 | 0.043 | -0.023 | -0.021 | 0.026 | 0.065 | 0.014 | 0.003 | -0.011 |
| HADH isoform 2 (UniProt Q16836) | -0.032 | -0.022 | -0.049 | 0.002 | 0.004 | 0.009 | 0.066 | -0.054 | -0.096 | 0.004 | 0.048 | 0.003 | -0.024 | 0.061 | 0.09 | -0.048 | 0.03 | 0.021 | -0.002 | 0.042 |
| HDGFL2 isoform 2 (UniProt Q7Z4V5) | 0.016 | -0.003 | -0.01 | 0.064 | 0.052 | -0.066 | -0.417 (active) | 0.196 | -0.015 | 0.038 | -0.155 | 0.011 | 0.013 | -0.008 | 0.016 | -0.004 | -0.065 | -0.029 | 0 | 0.03 |
| HAUS4 (UniProt Q9H6D7) | 0.007 | 0.044 | 0.107 | -0.047 | -0.039 | 0.015 | -0.045 | -0.04 | 0.022 | 0.02 | 0.007 | -0.116 | 0.007 | 0.014 | -0.005 | 0.002 | 0.012 | 0.008 | -0.017 | -0.022 |
| HAUS5 (UniProt O94927) | 0.004 | 0.048 | -0.02 | -0.038 | -0.016 | 0.026 | 0.01 | -0.087 | -0.008 | 0.03 | 0.062 | -0.146 | 0.007 | 0.026 | 0.015 | -0.006 | 0.092 | -0.01 | 0.006 | -0.007 |
| IFNGR1 (UniProt P15260) | 0.182 | -0.07 | -0.051 | 0.234 | 0.08 | -0.153 | -0.641 (active) | 0.331 | 0.032 | -0.018 | -0.348 | 0.157 | -0.022 | -0.164 | 0.272 | -0.018 | -0.002 | 0.138 | 0.106 | -0.036 |
| HAUS2 (UniProt Q9NVX0) | -0.076 | -0.005 | 0.097 | 0.018 | 0.038 | 0.036 | 0.141 | -0.089 | 0.048 | -0.007 | 0.069 | -0.079 | 0.041 | -0.171 | -0.047 | 0.088 | 0.043 | -0.037 | 0.014 | -0.049 |
